Source: PubChem BioAssay (Tox21)
Several values for one entry are separate records, joined by “and”; a condition that tells them apart may be missing. Identical values can stand only once. Inconclusive results are not listed. Entries that show only a call come without a potency. More than one record can exist for a structure, and the calls need not agree. Activity calls are given as the source filed them. Unless noted, the call rests on the fitted dose curve; in most records, active means well fitted curve in the direction sought with a large enough effect in the repeat runs; inconclusive means weak or mixed curves; inactive means no such curve, though single readings can be large; an effect the other way counts as inactive or inconclusive.

Legend:
[1] = biological target: Retinoic acid receptor RXR-alpha (Homo sapiens) (UniProt P19793); assay: qHTS assay to identify small molecule agonists of the RXR signaling pathway (AID 1159527; calls by dose curve; further: nearly all actives have a fitted effect of over 35% in size; further: potency means the concentration at half of the fitted maximal effect)
Chain of Retinoic acid receptor RXR-alpha (Homo sapiens) (P19793 whole entry, looked up): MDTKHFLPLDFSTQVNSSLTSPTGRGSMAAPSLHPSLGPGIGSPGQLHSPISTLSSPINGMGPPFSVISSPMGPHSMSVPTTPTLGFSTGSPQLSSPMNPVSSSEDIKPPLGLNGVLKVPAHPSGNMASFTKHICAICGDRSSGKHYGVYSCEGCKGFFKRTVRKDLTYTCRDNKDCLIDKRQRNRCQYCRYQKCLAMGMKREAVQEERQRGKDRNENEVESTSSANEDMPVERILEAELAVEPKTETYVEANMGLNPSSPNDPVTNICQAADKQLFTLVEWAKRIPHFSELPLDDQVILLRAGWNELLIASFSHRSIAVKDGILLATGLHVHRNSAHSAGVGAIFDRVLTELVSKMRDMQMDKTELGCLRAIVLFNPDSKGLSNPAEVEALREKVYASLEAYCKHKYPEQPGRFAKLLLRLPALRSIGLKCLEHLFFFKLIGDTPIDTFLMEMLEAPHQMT
Method in brief: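 Agonist-mode beta-lactamase reporter assay: HEK 293T RXR-alpha-UAS-bla cells treated 16 hr at 37 C with compounds, 9-cis retinoic acid as positive control. LiveBLAzer FRET substrate, 405 nm excitation, 460/530 nm emission.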

[2] = qHTS assay to identify small molecule agonists of the RXR signaling pathway - cell viability counter screen (AID 1159529); further: series mostly up to about 77 µM; nearly all actives have a fitted effect of over 50% in size
Method in brief: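 CellTiter-Glo luminescence gave viability in the wells also read for beta-lactamase. Cells (RXR-alpha-UAS-bla HEK 293T, 2% charcoal-stripped FBS medium) had 5 hr plating, then 16 hr compound exposure at 37 C; tetraoctyl ammonium bromide served as positive control.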

[3] = qHTS assay to identify small molecule antagonists of the retinoid acid receptor (RAR) signaling pathway - cell viability counter screen (AID 1159551); further: nearly all actives have a fitted effect of over 35% in size
Method in brief: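 Cytotoxicity counter screen: ATP content quantified by CellTiter-Glo luminescence in C3RL4 cells treated 6 hr at 37 C with compound and retinol (1 uM final). Cells plated at 1,000/well and cultured overnight before dosing.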

[4] = qHTS assay to identify small molecule antagonists of the retinoic acid receptor (RAR) signaling pathway (AID 1159552; further: nearly all actives have a fitted effect of over 50% in size)
Method in brief: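 Luminescent RARE reporter read-out in C3RL4 cells: 6 hr co-treatment at 37 C of test compounds with retinol at 1 uM final. Cells plated overnight beforehand; luciferase reagent incubated 30 min at room temperature before reading.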

[5] = qHTS assay to identify small molecule agonists of the retinoic acid receptor (RAR) signaling pathway (AID 1159553); further: potency means the concentration at half of the fitted maximal effect
Method in brief: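 Luminescence was measured 30 min after luciferase reagent addition at room temperature. Before that, C3RL4 reporter cells (1,000 per well, plated overnight) were treated with compound for 6 hr at 37 C and 5% CO2.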

Compound	Potency [1]	Potency [2]	Potency [3]	Potency [4]	Potency [5]
CCCCCCCCCC(=O)OC	inactive	inactive	inactive	inactive	–
CC(C)=CCC/C(C)=C\CO	inactive	inactive	–	–	–
CC(CCC(=O)O)(c1ccc(O)cc1)c1ccc(O)cc1	inactive	inactive	inactive	inactive	–
CCC(C)OC(=O)c1ccc(O)cc1 (centres undefined)	inactive	inactive	inactive	inactive	61.1 µM (active)
CCCCC(CC)COP(=O)(OCC(CC)CCCC)OCC(CC)CCCC (centres undefined)	inactive	inactive	inactive	–	–
CCCCC(CC)COC(=O)c1ccc(N(C)C)cc1 (centres undefined)	inactive	inactive	inactive	inactive	–
Cc1c(C(N)=O)cc([N+](=O)[O-])cc1[N+](=O)[O-]	inactive	inactive	–	–	–
O=C=Nc1ccc(Cc2ccc(N=C=O)cc2)cc1	inactive	inactive	inactive	inactive	–
c1ccncc1	inactive	inactive	inactive	inactive	inactive
COC(=O)c1ccccc1	inactive	inactive	inactive	–	–
CCCCC(CC)COCC1CO1 (centres undefined)	inactive	inactive	inactive	inactive	inactive
CCCCC/C=C/C=C/C=O	inactive	inactive	–	–	–
OCCO	inactive	inactive	inactive	inactive	–
c1ccc2c(c1)Oc1ccccc1S2	inactive	inactive	inactive	–	–
COc1ccccc1/C=C/C=O	inactive	inactive	–	–	–
C/C=C/C(=O)O	inactive	inactive	inactive	inactive	–
CC(C)OB(OC(C)C)OC(C)C	inactive	inactive	–	–	–
CCOCCOCCO	inactive	inactive	inactive	–	–
OC(CCl)CCl	inactive	inactive	inactive	–	–

Compound	Potency [1]	Potency [2]	Potency [3]	Potency [4]	Potency [5]
CC(=O)CC/C=C(\C)CCC=C(C)C	inactive	inactive	inactive	–	–
O=Cc1ccccc1O	inactive	inactive	inactive	inactive	–
COC(=O)CCC(=O)OC	inactive	inactive	–	–	–
CCCc1c(OCCCCc2nn[nH]n2)ccc(C(C)=O)c1O	54.9 µM (active) and 23.9 µM (active)	inactive	–	–	–
c1ccc2c(c1)c1cccc3ccc4cccc2c4c31	43.4 µM (active) and inactive	inactive	inactive	–	–
C=C(C)C1CC=C(C)CC1 (centres undefined)	inactive	inactive	inactive	–	–
O=CCCCC=O	inactive	inactive	–	–	–
CCC(C)CO (centres undefined)	inactive	inactive	inactive	inactive	–
COc1c(Cl)c(Cl)c(Cl)c(Cl)c1Cl	inactive	inactive	–	–	–
COC(=O)Nc1nc2ccc(S(=O)c3ccccc3)cc2[nH]1 (centres undefined)	inactive	inactive	inactive	–	–
CC1=CC2C3CC(C=C3C)C2C1 (centres undefined)	inactive	inactive	inactive	–	–
Cc1ncc[nH]1	inactive	inactive	inactive	inactive	–
CC(=O)c1ccccn1	inactive	inactive	inactive	inactive	–
CCCCOCCOCCOCCO	inactive	inactive	inactive	inactive	–
NNc1ccc(C(=O)O)cc1	49.5 µM (active)	inactive	inactive	inactive	–
O=P(O)(O)O	inactive	inactive	inactive	inactive	–
Nc1ccc(S(=O)(=O)Nc2cnc3ccccc3n2)cc1	inactive	inactive	–	–	–
c1cc(-c2ccncc2)ccn1	inactive	inactive	inactive	inactive	–
CC1=CCC(C(C)(C)O)CC1 (centres undefined)	inactive	inactive	inactive	–	–
